# PubChem BioAssay (Tox21)
# A number with no mark means an inactive call. Inconclusive results are not listed. Entries that show only a call come without a potency. Active and inactive are the calls of the source. Calls come from the whole dose curve.
# Experiments:
# [1] = target: Acetylcholinesterase (Homo sapiens) (UniProt P22303); assay: Acetylcholinesterase (AChE) small molecule antagonists: colormetric cell-based qHTS assay (AID 1347395); note: nearly all actives have a fitted effect of over 30% in size; note: potency is the fitted concentration of half-maximal effect
# Acetylcholinesterase (Homo sapiens), sequence (P22303 whole entry, looked up): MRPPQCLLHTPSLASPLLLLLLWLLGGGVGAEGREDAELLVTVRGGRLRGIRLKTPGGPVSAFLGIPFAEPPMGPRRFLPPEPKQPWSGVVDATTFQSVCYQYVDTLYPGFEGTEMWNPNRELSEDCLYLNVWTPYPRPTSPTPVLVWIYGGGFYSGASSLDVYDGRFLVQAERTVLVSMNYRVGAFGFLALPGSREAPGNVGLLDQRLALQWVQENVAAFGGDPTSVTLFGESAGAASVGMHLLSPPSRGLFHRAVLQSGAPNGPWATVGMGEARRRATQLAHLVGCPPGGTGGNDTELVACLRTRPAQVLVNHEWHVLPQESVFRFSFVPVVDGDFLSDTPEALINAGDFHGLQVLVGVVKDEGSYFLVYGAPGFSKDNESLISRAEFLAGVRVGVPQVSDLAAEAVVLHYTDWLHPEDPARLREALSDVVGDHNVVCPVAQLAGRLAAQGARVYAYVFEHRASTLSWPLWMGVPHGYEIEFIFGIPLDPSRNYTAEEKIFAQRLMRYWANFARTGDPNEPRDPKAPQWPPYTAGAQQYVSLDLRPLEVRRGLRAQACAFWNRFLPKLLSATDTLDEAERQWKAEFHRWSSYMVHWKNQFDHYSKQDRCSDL
# In short: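 Cells (SH-SY5Y, 2,000 per well) are seeded and left overnight at 37 C. Compound is added for 30 min, then DTNB and acetylthiocholine for a further 90 min at 37 C before absorbance-based thiocholine detection.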
# [2] = target: Acetylcholinesterase (Homo sapiens) (UniProt P22303); assay: Acetylcholinesterase (AChE) small molecule antagonists: enzyme-based qHTS assay (AID 1347397); conditions: Potency: AChE enzyme activity inhibition; outcome: AChE enzyme activity inhibition; note: nearly all actives have a fitted effect of over 55% in size; note: potency is the fitted concentration of half-maximal effect
# In short: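 Colorimetric DTNB readout of acetylthiocholine hydrolysis, 10 min at room temperature, after 30 min room-temperature exposure of 50 mU/mL recombinant human enzyme to compound; DMSO vehicle control.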
# [3] = target: Acetylcholinesterase (Homo sapiens) (UniProt P22303); assay: Acetylcholinesterase (AChE) small molecule antagonists: enzyme-based qHTS assay with human liver microsomes (AID 1347399); conditions: Potency: qHTS inhibition; outcome: qHTS inhibition; note: nearly all actives have a fitted effect of over 60% in size
# In short: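 Recombinant human AChE (50 mU/mL in the enzyme mix) and human liver microsomes (0.25 mg/mL final) were preincubated with compound and NADPH (0.25 mg/mL final) for 30 min at 37 C. Acetylthiocholine/DTNB was then added; thiocholine was read colorimetrically after 10 min at room temperature.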
smiles,measurement,setting,value
C=CCSCC1Nc2cc(Cl)c(S(N)(=O)=O)cc2S(=O)(=O)N1 (stereo not drawn),Potency,[1],inactive
same,Potency,[2],inactive
same,Potency,[3],inactive
Cc1ccc(-c2ncc(Cl)cc2-c2ccc(S(C)(=O)=O)cc2)cn1,Potency,[1],27.5 µM (active)
same,Potency,[2],inactive
same,Potency,[3],inactive
OCCN1CCN(CC/C=C2/c3ccccc3Sc3ccc(C(F)(F)F)cc32)CC1,Potency,[1],inactive
same,Potency,[2],inactive
same,Potency,[3],inactive
N#CSCC(=O)O,Potency,[1],inactive
same,Potency,[2],inactive
same,Potency,[3],inactive
CNCc1ccc(NC(=O)c2c[nH]c3c2C(=O)CCC3)cc1,Potency,[1],35.6 µM (active)
same,Potency,[2],inactive
same,Potency,[3],inactive
C/C(=N/NC(=O)c1ccncc1)C(=O)O,Potency,[1],inactive
same,Potency,[2],inactive
same,Potency,[3],inactive
CC(C)(C)OC(=O)c1ccc(O)cc1,Potency,[1],inactive
same,Potency,[2],inactive
same,Potency,[3],inactive
C[n+]1cc2c3c(ccc2c2ccc4cc5c(cc4c21)OCO5)OCO3,Potency,[1],10.7 µM (active)
same,Potency,[2],16.9 µM (active)
same,"activity change, negative = inhibition",[3],-3.24% [at 23.6 µM]
CN(C)CCOC(c1ccc(Cl)cc1)c1ccccn1 (stereo not drawn),Potency,[1],inactive
same,Potency,[2],inactive
same,Potency,[3],inactive
CCCOC(C(=O)OC1CCN(C)CC1)(c1ccccc1)c1ccccc1,Potency,[1],inactive
same,Potency,[2],inactive
same,Potency,[3],inactive
CCCCCc1ccc(O)cc1,Potency,[1],inactive
same,Potency,[2],inactive
same,Potency,[3],inactive
CN1C[C@H]2c3ccccc3Oc3ccc(Cl)cc3[C@@H]2C1,Potency,[1],inactive
same,Potency,[2],inactive
same,Potency,[3],inactive
O=P(O)(O)Oc1ccccc1,Potency,[1],inactive
same,Potency,[2],inactive
same,Potency,[3],inactive
NC1[C@H]2CN(c3nc4c(cc3F)c(=O)c(C(=O)O)cn4-c3ccc(F)cc3F)C[C@@H]12 (stereo partly drawn),outcome,[1],inactive
same,outcome,[2],inactive
same,outcome,[3],inactive
COC(=O)c1ccccc1C(=O)c1ccc(OCCN2CCCCC2)cc1,Potency,[1],inactive
same,Potency,[2],inactive
same,Potency,[3],inactive
CCCCCC=CCC=CCCCCCCCC(=O)OCC,Potency,[1],inactive
same,Potency,[2],inactive
same,Potency,[3],inactive
COC(=O)Nc1nc2ccc(C(=O)c3ccccc3)cc2[nH]1,Potency,[1],inactive
same,Potency,[2],inactive
same,Potency,[3],inactive
NC/C=C/C(=O)O,Potency,[1],inactive
same,Potency,[2],inactive
same,Potency,[3],inactive
NC(=O)NC1N=C([O][Al])NC1=O (stereo not drawn),Potency,[1],inactive
same,Potency,[2],inactive
same,Potency,[3],inactive
CC(C)C1OCCN1CCOC(=O)NCCCCCCNC(=O)OCCN1CCOC1C(C)C (stereo not drawn),Potency,[1],inactive
same,Potency,[2],inactive
same,Potency,[3],inactive
CC(C)[C@H]1CC[C@H](C)C[C@@H]1O,Potency,[1],inactive
same,Potency,[2],inactive
same,Potency,[3],inactive
CCCCOCCOC(=O)COc1nc(Cl)c(Cl)cc1Cl,Potency,[1],inactive
same,Potency,[2],inactive
same,Potency,[3],inactive
CCN(CC)c1ccc2c(-c3ccccc3C(=O)O)c3ccc(=[N+](CC)CC)cc-3oc2c1,Potency,[1],inactive
same,Potency,[2],inactive
same,Potency,[3],inactive
CCOCN(C(=O)CS(=O)(=O)O)c1c(C)cccc1CC,Potency,[1],inactive
same,Potency,[2],inactive
same,Potency,[3],inactive
O=C1Cc2cc(CCN3CCN(c4nsc5ccccc45)CC3)c(Cl)cc2N1,Potency,[1],inactive
same,Potency,[2],inactive
same,Potency,[3],inactive
CCCCCCCC/C=C/C(=O)O,Potency,[1],inactive
same,Potency,[2],inactive
same,Potency,[3],inactive
C=C(C)c1ccccc1,Potency,[1],inactive
same,Potency,[2],inactive
same,Potency,[3],inactive
C[C@@H](CN(C)C)CN1c2ccccc2Sc2ccccc21,Potency,[1],inactive
same,Potency,[2],inactive
same,Potency,[3],inactive
CN(CCOc1ccc(NS(C)(=O)=O)cc1)CCc1ccc(NS(C)(=O)=O)cc1,Potency,[1],17.4 µM (active)
same,Potency,[2],inactive
same,Potency,[3],inactive
O=C(O)c1cc(O)c2ccccc2c1O,Potency,[1],inactive
same,Potency,[2],inactive
same,Potency,[3],inactive
NC(=O)Nc1ccccc1,Potency,[1],inactive
same,Potency,[2],inactive
same,Potency,[3],inactive
CCCOc1ccc2c(c1)CC[C@@H]1[C@@H]2CC[C@]2(C)C(OC)CC[C@@H]12 (stereo partly drawn),Potency,[1],inactive
same,Potency,[2],inactive
same,Potency,[3],inactive
OC1(c2ccccc2)CCNCC1,Potency,[1],inactive
same,Potency,[2],inactive
same,Potency,[3],inactive
CCN(CC)CC,Potency,[1],inactive
same,Potency,[2],inactive
same,Potency,[3],inactive
COc1cc(N)c(Cl)cc1C(=O)NC1CCN(CCCOc2ccc(F)cc2)CC1OC (stereo not drawn),Potency,[1],inactive
same,Potency,[2],inactive
same,Potency,[3],inactive
CC1(C)[C@@H](O)CC[C@]2(C)[C@H]3C(=O)C=C4[C@@H]5C[C@@](C)(C(=O)O)CC[C@]5(C)CC[C@@]4(C)[C@]3(C)CC[C@@H]12,Potency,[1],inactive
same,Potency,[2],inactive
same,Potency,[3],inactive
CCCCC/C=C\C=C\C(=O)OCC,Potency,[1],inactive
same,Potency,[2],inactive
same,Potency,[3],inactive
CN(Cc1cc(Br)cc(Br)c1N)C1CCCCC1,Potency,[1],inactive
same,Potency,[2],inactive
same,Potency,[3],inactive
Cc1c(C)c2c(c(C)c1OC(=O)CCC(=O)O)CC[C@@](C)(CCC[C@H](C)CCC[C@H](C)CCCC(C)C)O2,Potency,[1],inactive
same,Potency,[2],inactive
same,Potency,[3],inactive
OCCN1CCN(CCCN2c3ccccc3Sc3ccc(C(F)(F)F)cc32)CC1,Potency,[1],inactive
same,Potency,[2],inactive
same,Potency,[3],inactive
C=CCN1C[C@H](C(=O)N(CCCN(C)C)C(=O)NCC)C[C@@H]2c3cccc4[nH]cc(c34)C[C@H]21,Potency,[1],34.7 µM (active)
same,Potency,[2],inactive
same,Potency,[3],inactive
